VDR inh: vitamin D3 receptor (human) inhibition. VDR-SRC2-3 peptide fluorescence polarization, 2 h. AID 504847. P11473. Potency, µM, most hits filed as inhibitors. 400,000 tested, 0.93% active
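Inhibition of the VDR/SRC2-3 peptide interaction is quantified by fluorescence polarization. Compounds (23 nl, pintool) incubate with the reagents for 2 hours at ambient room temperature.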
Tau ThT inhib: inhibitors of human tau fibril formation, thioflavin T binding; P10636; recombinant tau K18 P301L, heparin-induced fibrillization, ThT fluorescence; Potency, µM (titrated, usually from 57.4 µM), most hits filed as inhibitors; 270,000 tested, 2.1% active; AID 1460; further: nearly all actives have a fitted effect of over 55% in size
Target sequence (P10636 561-689 P618L limits assumed): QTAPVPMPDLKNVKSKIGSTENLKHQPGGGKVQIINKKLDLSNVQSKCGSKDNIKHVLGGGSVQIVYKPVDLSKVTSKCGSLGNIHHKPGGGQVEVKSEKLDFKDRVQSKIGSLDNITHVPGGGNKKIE
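Using a mix of unlabeled (15 uM) and Alexa 594-labeled (0.24 uM) tau K18 P301L, heparin-triggered fibrillization over 6 hr at 37 C was scored by ThT fluorescence.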
Sfp PPTase inh: Sfp phosphopantetheinyl transferase inhibition; Q9F4F7; Biochemical Sfp PPTase activity, qHTS; Potency, µM, most hits filed as inhibitors; 310,000 tested, 3.5% active; AID 1490;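 further: the enzyme is Sfp with the accession as filed and its product quenches rhodamine fluorescence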
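After 15 min at room temperature with compound, 15 nM Sfp received 5 uM rhodamine-CoA plus 12.5 uM BHQ-2-ybbR (50 mM Hepes pH 7.6, 10 mM MgCl2). Rate came from the fluorescence difference over 30 min, ex 525/em 598 nm.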
Tau fluor cs: counter-screen for tau fibril formation inhibitors | tau K18 P301L (four-repeat tau fragment) Alexa594 fluorescence, heparin fibrillization | 280,000 tested, 0.93% active | AID 1463 | Potency, µM (top dose mostly 57.7 µM); further: nearly all actives have a fitted effect of over 55% in size
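Human K18 P301L tau (15 uM unlabeled plus 0.24 uM Alexa 594-labeled, final) in 100 mM sodium acetate pH 7 was mixed with compound and 20 uM heparin and incubated 6 hr at 37 C.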
Tau FP inhib: tau fibrillization inhibition (FP); P10636; K18 P301L tau heparin fibrillization, Alexa594 FP, 6 h; Potency, µM (top dose mostly 57.7 µM), hits mostly inhibitors; 280,000 tested, 0.39% active; AID 1468; further: nearly all actives have a fitted effect of over 55% in size
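Read-out: fluorescence polarization of Alexa 594-labeled tau (0.24 uM), 555 nm excitation, 632 nm emission. Mixtures held 15 uM unlabeled K18 P301L, compound and 20 uM heparin, pH 7 acetate buffer, incubated 6 hr at 37 C.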
PLK1 PBD block: PLK1 (human) polo-box domain binding inhibition | P53350 | Plk1 PBD binding of FITC phosphopeptide, fluorescence polarization | Potency, µM, usual class: inhibitors | 360,000 tested, 2.8% active; further: series mostly up to about 57 µM; nearly all actives have a fitted effect of over 65% in size
Target sequence (P53350 whole entry, looked up, the tested form may be a part): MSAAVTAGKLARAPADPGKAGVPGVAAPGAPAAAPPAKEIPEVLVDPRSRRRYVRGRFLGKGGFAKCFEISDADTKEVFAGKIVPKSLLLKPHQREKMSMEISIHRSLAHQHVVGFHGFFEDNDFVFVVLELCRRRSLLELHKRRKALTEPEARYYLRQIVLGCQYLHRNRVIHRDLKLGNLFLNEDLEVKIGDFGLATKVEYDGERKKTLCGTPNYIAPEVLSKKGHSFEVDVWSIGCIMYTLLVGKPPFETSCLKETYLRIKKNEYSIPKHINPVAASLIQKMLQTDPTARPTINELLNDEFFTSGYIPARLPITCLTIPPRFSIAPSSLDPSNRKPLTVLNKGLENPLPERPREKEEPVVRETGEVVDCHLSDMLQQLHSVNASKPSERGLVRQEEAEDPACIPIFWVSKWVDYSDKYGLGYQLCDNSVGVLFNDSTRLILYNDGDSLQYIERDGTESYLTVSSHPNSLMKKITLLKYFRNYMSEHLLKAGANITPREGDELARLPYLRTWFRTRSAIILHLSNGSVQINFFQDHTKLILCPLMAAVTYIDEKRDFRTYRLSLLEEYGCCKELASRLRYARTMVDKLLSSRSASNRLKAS
A number is an active result; i = inactive; ? = inconclusive; nt = not tested or not shown; ! = not active in a repeat; [ ] = remark or other dose. Sampled rows, rich in hits. Any-hit rate of the full collection: about 6%. The call rests on the fitted dose curve; in most records, active means well fitted curve in the direction sought with a large enough effect; inconclusive means small, poorly fitted or top-dose-only effect, or another doubt; inactive means no such curve, though single readings can be large; an effect the other way counts as inactive or inconclusive.

SMILES	VDR inh	Tau ThT inhib	Sfp PPTase inh	Tau fluor cs	Tau FP inhib	PLK1 PBD block
Cc1ccc2c(c1)c(-c1ccccc1)nc1nnnn12	i	i	i	i	i	24µM
O=c1c(O)cc(C2Oc3cc(O)cc(O)c3CC2O)cc2c(C3Oc4cc(O)cc(O)c4CC3O)cc(O)c(O)c12 (stereo not given)	3.5µM	0.5µM	7.1µM	8.9µM[quencher]	1µM	nt
Cc1ccccc1-c1csc(N)n1	i	nt	nt	nt	nt	?
Cc1cccc(NC(=O)C2CC(=O)n3cnnc3S2)c1 (stereo not given)	i	?	28.2µM	i	i	?
COc1cc(/C=C(\C#N)C(=O)Nc2ccc(C(=O)O)cc2)ccc1OC(=O)c1cccc(F)c1	?	nt	?	nt	nt	24µM
CC1=CC(=O)CC(C)(C)C1(O)/C=C/C(C)=C/C(=O)O (stereo not given)	i	i	i	i	i	i
COc1ccc(S(=O)(=O)N(Cc2cccnc2)Cc2cc3ccccc3[nH]c2=O)cc1	i	nt	i	nt	nt	26.7µM
CC(C)Cn1c(CN2CCN(c3cccc(Cl)c3)CC2)nc2c1c(=O)[nH]c(=O)n2C	i	i	nt	i	i	nt
CC(C)C[C@@H](CNCC(=O)[C@H](CC(C)C)NC(=O)c1[nH]cnc1C(=O)N[C@H](CN)CC(C)C)NC(=O)c1nc[nH]c1C(=O)N[C@@H](Cc1ccccc1)C(=O)O	?	nt	nt	nt	nt	21µM
O=C(COc1cccc2ccccc12)N/N=C/c1ccccc1OCc1ccc(C(=O)O)cc1	i	?	i	i	i	27µM
Nc1cc(S(=O)(=O)N2CCCCC2)ccc1N1CCCCC1	i	nt	nt	nt	nt	i
O=C(NC(c1ccccc1)c1ccccc1)c1ccccc1	i	nt	nt	nt	nt	i
CCC(=Nc1ccc(N)cc1)C1=C(O)C(C(=O)OC)C(C)(C)CC1=O (stereo not given)	i	7.1µM	45µM	?	14µM	i
Cc1cc2c(nc1C)CCCCN2C[C@H](C)O/N=C1/[C@H]2O[C@@H]2[C@@H](O)[C@H]2[C@H]1CCn1c(=O)n(-c3ccccc3)c(=O)n12	nt	i[11.5 µM]	i	i[11.6 µM]	i[11.6 µM]	nt
N#Cc1ccc(NC(=O)Cn2c3[n+](c4ccc(C(F)(F)F)cc42)CCCCC3)cc1	i	i	i	i	i	23.8µM
Nc1nc(Cl)nc2ncn(Cc3ccccc3)c12	i	nt	i	nt	nt	i
CCc1ccc(C(C)NC(=O)c2cc(C)oc2C)cc1 (stereo not given)	i	?	15.8µM	i	i	?
Cc1ccc2c(c1)/C(=N/OS(=O)(=O)c1ccccc1)CCS2	i	nt	nt	nt	nt	i
COc1ccc(NC(=O)c2c(NC(=O)C(F)(F)F)sc3c2CCCCC3)cc1	i	16µM	nt	?	i	nt
Cc1ccccc1Cc1c(C)nc2nc(SCC(=O)NCc3ccco3)nn2c1C	i	i	i	i	i	i
CCOc1ccc(-n2c(SCC(=O)N3CCCCCC3)nc3c([nH]c4ccccc43)c2=O)cc1	i	i	nt	i	i	nt
Clc1cccc(Cc2c(-c3ccccc3)nc3c4ccccc4ccn23)c1	nt	nt	nt	nt	nt	i
CCOc1ccc(C2c3c(-c4ccc(C)cc4)n[nH]c3C(=O)N2c2ccc(Cl)cc2)cc1 (stereo not given)	i	i	nt	i	?	nt
CCCCn1c(=O)n(Cc2cccc(F)c2)c(=O)c2c1ncn2Cc1ccco1	i	i	40µM	i	i	?
O=C(COC(=O)CCC(=O)c1ccc(Cl)cc1)NCc1ccco1	i	i	14.1µM	i	i	i
SMILES	VDR inh	Tau ThT inhib	Sfp PPTase inh	Tau fluor cs	Tau FP inhib	PLK1 PBD block
CCOc1ccccc1NC(=O)Cn1c(=O)sc2ccccc21	i	i	i	i	i	i
O=C(COC(=O)c1c2c(nc3ccccc13)/C(=C/c1ccco1)CC2)NC1CCCC1	i	?	50µM	?	i	?
O=C1C=C(OCCF)CC(c2cccc([N+](=O)[O-])c2)O1 (stereo not given)	nt	nt	nt	nt	nt	i
CCOC(=O)N/N=C/c1ccc(N(CC)CC)cc1O	i	?	i	?	i	i
O=C1NC[C@@H](CCCCN2C[C@H](Cc3ccc(O)cc3)N(CCc3ccccc3)C(=O)C2=O)N(CCc2ccc(O)cc2)C1=O	nt	nt	nt	nt	nt	i
O=C(NCCc1cn[nH]c1)C1CCC(=O)N(CCc2cccc(F)c2)C1 (stereo not given)	?	nt	i	nt	nt	3.4µM
COc1ccc(-c2nc(-c3ccc(NC(=O)c4ccncc4)cc3)no2)cc1OC	i	i	i	i	i	i
Cc1nc2cc(NCc3ccccc3O)ccc2n1Cc1ccccc1	?	?	i	?	i	3.36µM
S=C(NCCc1ccccc1)Nc1cccc2cnccc12	i	?	50.1µM	i	i	?
Clc1ccccc1CNCC1CCC(CNCc2ccccc2Cl)CC1 (stereo not given)	i	i	i	i	i	nt
CCOc1ccc(NS(=O)(=O)c2ccc3nc(-c4ccccc4)[nH]c3c2)cc1	i	i	nt	?	20µM	nt
O=C(NCc1ccco1)c1cccnc1-c1nc2ccccc2s1	?	?	22.4µM	i	?	23.8µM
CCc1ccc(N2C(=O)C(Cl)=C(N3CCOCC3)C2=O)cc1	?	i	i	i	i	i
COc1ccc(C(=O)Nc2cccc(/C=C(\CCC(=O)O)c3nc4ccccc4s3)c2)cc1	?	i	i	i	i	11µM
C=CC[n+]1ccc(/C=C2\C=Cc3cc(C)ccc3N2CC)c2ccccc21	i	3.2µM	i	i	32µM	i
N=C(N)n1cccn1	i	nt	50µM	nt	nt	nt
COc1cccc(NC(=O)c2cc(-c3ccc(C)o3)nc3ccccc23)c1	?	nt	50.1µM	nt	nt	i
CCOC(=O)NC(N(O)c1cccc(Cl)c1)C(Cl)(Cl)Cl (stereo not given)	31.6µM	?	11.2µM	i	?	?
Oc1ccc2ccccc2c1/C=N/n1cnnc1	i	?	i	i	i	i
Cc1ccc(N2CCN(C(=O)c3nn(C)c4c3CSc3ccccc3-4)CC2C)cc1 (stereo not given)	i	i	nt	i	i	nt
O=C(CSc1nnc(SCc2ccccc2)s1)N/N=C/C=C\c1ccco1	?	?	11.2µM	i	i	?
COc1c(C(=O)NC(=S)Nc2nnn(C)n2)cc2ccccc2c1Br	i	nt	i	nt	nt	i
COc1ccc(NC(=O)/C(N=Nc2ccc(Cl)c(S(=O)(=O)Nc3ccc(Cl)cc3)c2)=C(\C)O)cc1	i	nt	nt	nt	nt	i
COc1ccc(-c2nc3ccc(C(=O)NCCCN4CCOCC4)cc3nc2-c2ccc(OC)cc2)cc1	i	nt	56µM	nt	nt	i
CC(C)c1ccc2oc(-c3ccc(NC(=O)c4cccc(Br)c4)cc3)nc2c1	i	i	nt	i	?	nt
SMILES	VDR inh	Tau ThT inhib	Sfp PPTase inh	Tau fluor cs	Tau FP inhib	PLK1 PBD block
NC(=O)c1ccccc1NC(=O)Cc1cccs1	i	nt	i	nt	nt	i
FC(F)(F)c1ccccc1Cc1c(-c2cccc(Cl)c2)nc2ccc(Br)cn12	nt	nt	nt	nt	nt	i
COc1ccc(/C(C)=N/Nc2nc3ccccc3nc2C)cc1	i	11µM	25µM	?	i	i
COc1ccccc1N1CCN(S(=O)(=O)c2c(C(=O)N3CCOCC3)c(C)n(C)c2C)CC1	?	nt	i	nt	nt	3.4µM
COc1ccc(S(=O)(=O)N2CCN(C(=O)C3COc4ccccc4O3)CC2)cc1 (stereo not given)	i	nt	nt	nt	nt	10.6µM
CCOc1ccc2c(c1)C(C)=CC(C)(C)N2	44.7µM!	i	?	i	i	i
